Assay results reported in PubChem BioAssay AID504333 (National Center for Advancing Translational Sciences (NCATS), 2011).
The campaign covered roughly 360,000 compounds. About 16,000 (4.4%) were called active. Where a call stands in place of a potency, no number is given. Not shown: some 9% with an inconclusive outcome. The call rests on the fitted dose curve; in most records, active means well fitted inhibition curve with a large enough effect; inconclusive means small, poorly fitted or top-dose-only effect; inactive means no such curve, though single readings can be large or run the other way. This excerpt belongs to a sample that is enriched for actives.
Further: nearly all actives have a fitted effect of over 60% in size.
Potency means the concentration at half of the fitted maximal effect.

What follows are molecules tested against Bromodomain adjacent to zinc finger domain protein 2B (Homo sapiens) (UniProt Q9UIF8) (assay: qHTS Assay for Inhibitors of BAZ2B). Settings: AlphaScreen BAZ2B-H3K14Ac peptide displacement; series mostly up to 114 µM.
Sequence of Bromodomain adjacent to zinc finger domain protein 2B (Homo sapiens) (Q9UIF8 whole entry, looked up, the tested form may be a part): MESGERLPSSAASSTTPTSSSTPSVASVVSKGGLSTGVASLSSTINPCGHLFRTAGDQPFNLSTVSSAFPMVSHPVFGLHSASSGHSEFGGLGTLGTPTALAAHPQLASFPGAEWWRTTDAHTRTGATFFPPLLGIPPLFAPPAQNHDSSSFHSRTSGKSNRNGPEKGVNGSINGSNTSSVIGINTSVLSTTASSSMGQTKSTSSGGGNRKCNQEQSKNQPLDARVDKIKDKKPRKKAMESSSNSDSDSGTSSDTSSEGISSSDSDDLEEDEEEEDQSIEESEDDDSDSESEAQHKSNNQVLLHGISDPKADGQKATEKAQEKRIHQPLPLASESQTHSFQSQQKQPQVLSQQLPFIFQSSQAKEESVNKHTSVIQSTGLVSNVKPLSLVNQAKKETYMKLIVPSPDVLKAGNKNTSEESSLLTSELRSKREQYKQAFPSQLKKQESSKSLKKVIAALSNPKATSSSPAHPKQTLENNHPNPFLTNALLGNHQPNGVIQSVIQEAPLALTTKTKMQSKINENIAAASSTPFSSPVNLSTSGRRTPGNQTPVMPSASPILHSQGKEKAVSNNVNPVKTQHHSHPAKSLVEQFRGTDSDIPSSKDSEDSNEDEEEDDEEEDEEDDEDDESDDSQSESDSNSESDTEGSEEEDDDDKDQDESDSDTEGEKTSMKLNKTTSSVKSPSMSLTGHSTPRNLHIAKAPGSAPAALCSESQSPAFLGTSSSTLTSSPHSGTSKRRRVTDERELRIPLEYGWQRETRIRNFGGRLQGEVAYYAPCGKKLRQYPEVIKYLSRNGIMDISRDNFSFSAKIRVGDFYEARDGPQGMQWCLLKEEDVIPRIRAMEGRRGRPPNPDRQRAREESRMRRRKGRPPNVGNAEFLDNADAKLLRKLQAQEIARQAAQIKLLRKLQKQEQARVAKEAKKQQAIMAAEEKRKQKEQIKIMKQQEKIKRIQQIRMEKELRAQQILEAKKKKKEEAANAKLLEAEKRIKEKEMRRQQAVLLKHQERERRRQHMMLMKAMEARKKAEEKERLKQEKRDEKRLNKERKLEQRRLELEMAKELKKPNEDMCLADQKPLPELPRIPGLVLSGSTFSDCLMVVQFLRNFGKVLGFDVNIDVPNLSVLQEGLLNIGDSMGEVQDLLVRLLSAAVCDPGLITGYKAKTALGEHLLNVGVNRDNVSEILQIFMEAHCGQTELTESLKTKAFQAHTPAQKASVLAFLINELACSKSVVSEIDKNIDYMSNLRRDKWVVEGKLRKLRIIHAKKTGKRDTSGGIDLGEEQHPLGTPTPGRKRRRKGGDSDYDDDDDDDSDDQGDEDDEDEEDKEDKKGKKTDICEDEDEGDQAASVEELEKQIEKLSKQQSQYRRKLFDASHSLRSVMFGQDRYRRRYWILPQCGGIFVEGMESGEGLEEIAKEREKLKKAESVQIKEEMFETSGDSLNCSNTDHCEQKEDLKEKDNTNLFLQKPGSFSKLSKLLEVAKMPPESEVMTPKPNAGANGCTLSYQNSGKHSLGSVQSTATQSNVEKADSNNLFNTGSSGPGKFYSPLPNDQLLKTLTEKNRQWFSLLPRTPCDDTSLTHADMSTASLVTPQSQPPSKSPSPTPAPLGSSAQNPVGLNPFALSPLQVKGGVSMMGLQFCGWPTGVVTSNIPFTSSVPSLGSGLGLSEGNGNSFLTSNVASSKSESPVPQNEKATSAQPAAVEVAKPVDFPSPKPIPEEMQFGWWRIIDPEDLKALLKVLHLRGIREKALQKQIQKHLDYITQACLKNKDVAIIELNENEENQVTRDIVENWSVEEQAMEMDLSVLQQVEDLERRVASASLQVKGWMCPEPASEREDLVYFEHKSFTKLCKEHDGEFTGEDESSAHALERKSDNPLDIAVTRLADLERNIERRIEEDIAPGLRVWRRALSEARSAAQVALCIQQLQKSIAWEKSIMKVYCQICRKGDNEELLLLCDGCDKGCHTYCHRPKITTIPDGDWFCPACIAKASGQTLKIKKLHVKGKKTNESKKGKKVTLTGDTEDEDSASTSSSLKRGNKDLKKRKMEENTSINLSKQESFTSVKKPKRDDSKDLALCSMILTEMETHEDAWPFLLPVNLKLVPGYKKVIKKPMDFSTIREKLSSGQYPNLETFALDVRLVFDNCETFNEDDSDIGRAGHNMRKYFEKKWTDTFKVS
From the text: BAZ2B (bromodomain adjacent to zinc finger domain, 2B) belongs to a family of ubiquitously expressed bromodomain containing proteins, which biological function has not yet been elucidated. […] The interaction of BAZ2B with ISWI mediated by the BAZ1 motif has recently been described. […] The protocol is based on the AlphaScreen (PerkinElmer) displacement assay developed by NCGC [5], but uses the peptide ligand Biot-H3K14Ac, a high affinity binding partner for BAZ2B, in an AlphaScreen format. Although AlphaScreen has significant advantages with its utility in a variety of epigenetic target assays, the primary screening data provided in this deposition should be used with caution due to the prevalence of screening artifacts. The top compound concentration tested was 110uM in this assay, which increases number of actives and potential artifacts. An AlphaScreen counterscreen is highly recommended to be run against any putative actives to eliminate non-specific artifacts. Alternatively, one can use other AlphaScreen assays in PubChem to filter out promiscuous hits. Eberharter, A. et al. ACF1 improves the effectiveness of nucleosome mobilization by ISWI through PHD-histone contacts. The EMBO journal 23, 4029-4039. 2004. PMID: 15457208 [2] Jones, M.H. et al. A novel family of bromodomain genes. Genomics 63, 40-45. 2000. PMID: 10662543 [3] Yasgar, et al. Compound Management for Quantitative High-Throughput Screening. JALA. 2008 Apr;13(2):79-89. PMID: 18496600 [4] Inglese, et al. Quantitative high-throughput screening: a titration-based approach that efficiently identifies biological activities in large chemical libraries. Proc Natl Acad Sci. 1;103(31):11473-8. 2006. PMID: 16864780 [5] Quinn et al. A chemiluminescence-based method for identification of histone lysine methyltransferase inhibitors. Mol Biosyst 6(5): 782-8. 2010. PMID: 20567762 [6] Baell,Holloway. New substructure filters for removal of pan assay interference compounds (PAINS) from screening libraries and for their exclusion in bioassays. J Med Chem. 53(7):2719-40. 2010. PMID: 20131845 NIH Molecular Libraries Probe Production Network [MLPCN] NIH Chemical Genomics Center [NCGC] Structural Genomics Consortium (SGC) NIH Grant: 5U54 MH084681-02
To each well of a 1,536w plate, 2ul of BAZ2B protein (final 50nM) and 1ul biotinylated histone peptide acetylated at Lys14 [b-H3(5-23)K14Ac] (final 50nM) were added in 1x PBS buffer, pH 7.4, containing 0.01% Tween-20, using a nanoliter dispenser. Formation of a protein-peptide complex proceeded at room temperature for 30 min. A Kalypsys pin-tool was employed to transfer 23 nL of library compound solution in DMSO to each well. Following a 30 min incubation of the protein-peptide complex with compounds at room temperature, a mixture of 40 ug/mL each streptavidin-coated donor and nickel chelate acceptor AlphaScreen beads (final 10 ug/mL) were added in a 1ul dispense for a final volume of 4ul. A brief centrifugation followed (1000rpm, 1 min) and were then incubated protected from the light for 20 min at room temperature. Plates were read on an EnVision multilabel plate reader using the 1,536 plate HTS AlphaScreen aperture (excitation time 80 ms, measurement time 240 ms).
With `Cc1ccccc1NC(=O)COC(=O)c1cc(C)n(C2CC2)c1C` the Potency was “inactive”. With `O=c1[nH]c(O)c(C=Nc2cc(F)cc(F)c2)c(=O)[nH]1` the Potency was “inactive”. For `CC(C)c1c(CN(C)C(C)Cc2ccccc2)n(C)n(-c2ccccc2)c1=O` (stereo not given), the Potency was “inactive”. For `CN(C)CCN(CC1CCCN(Cc2ccccc2F)C1)C(=O)Cc1ccc(F)c(F)c1` (stereo not given), the Potency was “inactive”. With `CN1CCc2cc3c(cc2[C@H]1[C@@H]1OC(=O)c2c1ccc1c2OCO1)OCO3` the Potency was “inactive”. With `Cc1cc(C(=O)OCC(=O)Nc2c(F)cccc2F)c(C)n1C1CC1` the Potency was “inactive”. With `CC(C)c1ccc(O)c(CN2CCN(c3ccccc3)CC2)c1` the Potency was “inactive”. With `CCc1nc2ccccc2c(=O)n1-c1cccc(OC)c1` the Potency was “inactive”. For `Cc1nn(-c2ccccc2)c(C)c1NC(=O)COC(=O)Cc1ccccc1`, the Potency was “inactive”. For `O=C(C1CCN(CC2CCCCC2)CC1)N1CCCC1`, the Potency was 70.8 µM (active). In the case of `Cc1ccc2c(c1)=C/C(=C\c1c(O)[nH]c(=O)[nH]c1=O)C(=O)N=2`, the Potency is reported as “inactive”. In the case of `COC(=O)C1=C(c2ccc(F)cc2OCc2ccccc2)C[C@@H]2CC[C@H]1N2C(=O)NCc1ccc(Cl)cc1`, the Potency is reported as “inactive”. In the case of `COc1ccc(C2N3CC(C)(C)CN23)cc1` (stereo not given), the Potency is reported as “inactive”. In the case of `O=[N+]([O-])c1ccc(C2C3C(c4ccccc4)=NC4(CCCCC4)N32)cc1` (stereo not given), the Potency is reported as “inactive”. `CCCCCn1c(=O)c(C(=O)NCc2ccccc2)c(O)c2ccccc21` was tested, and the Potency was “inactive”. With `CCCCC(=O)N/N=C/c1c(O)n(CCC2=CCCCC2)c(=O)[nH]c1=O` the Potency was 79.4 µM (active). In the case of `O=c1[nH]c(=O)n(CCc2ccccc2)c(O)c1/C=N/N1CCOCC1`, the Potency is reported as “inactive”. With `CN(C)S(=O)(=O)c1cc(C(=O)N2CCC(C(=O)O)(c3ccccc3)CC2)ccc1Cl` the Potency was “inactive”. For `CCOP(=S)(OCC)C(O)CCCCCn1c(=O)c(F)cn(C2CCCO2)c1=O` (stereo not given), the Potency was “inactive”. In the case of `COc1ccc(CN2C(=O)NC(=O)/C(=C\c3ccc(OC)c(OC)c3OC)C2=O)cc1`, the Potency is reported as “inactive”. With `CN(C)C(=O)Oc1ccc(OCc2cccc[n+]2C)cc1` the Potency was “inactive”. `O=C1NC(=O)N(CCc2ccc(F)cc2)C(=O)/C1=C/C=C/c1ccccc1` was tested, and the Potency was “inactive”. With `CCOC(=O)c1c(C)c(C(=O)N2CCC3(CC2)OCCO3)c(C)n1CC` the Potency was “inactive”. For `c1ccc(CC2CCCCN2)cc1` (stereo not given), the Potency was “inactive”. `C=CCn1c(O)c(/C=N/N2CCOCC2)c(=O)[nH]c1=S` was tested, and the Potency was “inactive”. With `CCCCC(=O)N/N=C/c1c(O)n(-c2ccccc2)c(=O)[nH]c1=O` the Potency was 50.1 µM (active). `CCOc1cccc(=NC2CCCCC2)c2c(C)[nH]c(C)c12` was tested, and the Potency was “inactive”. `O=c1c2ccccc2nc(/C=C/c2ccc(F)cc2)n1-c1ccccc1O` was tested, and the Potency was “inactive”. With `O=C(NC(=S)N1C[C@H]2C[C@H](C1)c1cccc(=O)n1C2)c1ccc(F)cc1` the Potency was “inactive”. For `O=C1NC(=O)C(C/C=C/c2ccccc2)C(=O)N1`, the Potency was “inactive”. `O=C(N/N=C/c1c(O)n(Cc2ccccc2)c(=O)[nH]c1=O)c1ccccc1` was tested, and the Potency was 50.1 µM (active). In the case of `O=C(Cc1ccccc1)N1CCN(C2CCCCCC2)CC1`, the Potency is reported as 50.1 µM (active). In the case of `CN(C)CC1CCCCC1=O` (stereo not given), the Potency is reported as “inactive”. `CCN(CC)c1ccc([N+](=O)[O-])c2cccnc12` was tested, and the Potency was 28.2 µM (active). In the case of `CN(C)c1ccc(NC(=O)CN2C3CCCC2CC(NC(=O)c2ccccc2)C3)cc1` (stereo not given), the Potency is reported as 70.8 µM (active). For `O=C(O)COc1ccccc1/C=C1\C(=O)NC(=O)N(CCC2=CCCCC2)C1=O`, the Potency was “inactive”. In the case of `COc1cccc(N2C(=O)NC(=O)/C(=C\c3ccc([N+](=O)[O-])s3)C2=O)c1`, the Potency is reported as 31.6 µM (active). For `CN(C)c1ccc(/C=C2\CC3C4CC=C5CC(O)CCC5(C)C4CCC3(C)C2=O)cc1` (stereo not given), the Potency was “inactive”. In the case of `COc1ccc(-c2nn(CCC#N)cc2C(=O)Nc2ccc(C(C)=O)cc2)cc1`, the Potency is reported as “inactive”. For `CN1CCN(Cc2ccc(OC(F)(F)F)cc2)CC1`, the Potency was 56.2 µM (active). For `O=c1[nH]c(CN2CC=C(c3ccccc3)CC2)nc2scc(-c3cccs3)c12`, the Potency was “inactive”. `COc1cccc(OC)c1C(=O)NC(=S)N1C[C@H]2C[C@H](C1)c1cccc(=O)n1C2` was tested, and the Potency was “inactive”. `COc1ccccc1OC(=O)c1ccc(C)c(S(=O)(=O)N2CCOCC2)c1` was tested, and the Potency was “inactive”. For `O=C(COc1ccc2ccccc2c1)N1CCN(Cc2ccncc2)CC1`, the Potency was “inactive”. `O=C(Cn1c(=O)n(CC2CS2)c2ccccc21)N1CCCCC1` (stereo not given) was tested, and the Potency was “inactive”.
